Two sequences from PMC7862700, “An all-to-all approach to the identification of sequence-specific readers for epigenetic DNA modifications on cytosine” can be followed below.

Holding throughout (test): DAPPL (digital affinity profiling via proximity ligation, sequencing); 10 mM Tris-HCl pH 7.5, 50 mM NaCl, 1 mM DTT, 4% glycerol, room temperature, 30 min; GST-TFs on glutathione beads, 16-mer random dsDNA library, 0.1% formaldehyde crosslink after washing; high values mean tight binding
Common to all, as to details: protein: recombinant; tags: N-terminal GST; dsDNA, one strand shown

One assay deals with T1, FLI1 (Homo sapiens, UniProt Q01543 1-452).
T1 sequence: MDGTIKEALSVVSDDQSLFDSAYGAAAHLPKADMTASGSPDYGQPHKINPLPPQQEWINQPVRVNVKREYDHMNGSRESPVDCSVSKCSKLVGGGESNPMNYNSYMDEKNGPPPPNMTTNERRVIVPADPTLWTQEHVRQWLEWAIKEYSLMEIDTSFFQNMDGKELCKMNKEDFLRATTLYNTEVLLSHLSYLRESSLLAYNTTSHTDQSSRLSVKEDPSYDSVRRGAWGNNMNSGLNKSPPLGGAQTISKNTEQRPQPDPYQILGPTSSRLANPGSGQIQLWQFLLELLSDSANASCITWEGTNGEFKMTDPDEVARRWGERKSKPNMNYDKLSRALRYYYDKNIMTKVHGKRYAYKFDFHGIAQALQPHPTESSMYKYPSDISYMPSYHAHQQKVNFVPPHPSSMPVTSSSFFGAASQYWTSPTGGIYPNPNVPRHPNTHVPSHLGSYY
Put shortly:
(§1)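 Each value of binding signal is a hexamer's read frequency for a factor divided by the same hexamer's frequency in the tag-only sample. Barcoded, bead-captured GST fusions of human transcription factors made in yeast were pooled with that sample and incubated with 200 nmole of a random double-stranded 16-mer DNA library in Tris/NaCl/DTT/glycerol buffer at room temperature for 30 min. Washing, 0.1% formaldehyde crosslinking, proximity ligation, PCR and Illumina NextSeq500 sequencing followed.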

The target of another assay is T2, FEV (Homo sapiens, UniProt Q99581 1-238).
T2 sequence: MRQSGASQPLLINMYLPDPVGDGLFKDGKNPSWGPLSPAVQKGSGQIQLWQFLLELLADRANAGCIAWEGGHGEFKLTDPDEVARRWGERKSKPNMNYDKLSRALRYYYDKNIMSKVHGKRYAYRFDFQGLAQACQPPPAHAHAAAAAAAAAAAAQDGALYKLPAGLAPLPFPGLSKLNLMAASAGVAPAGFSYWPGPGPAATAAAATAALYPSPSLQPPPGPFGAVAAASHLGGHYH
Put shortly:
as §1

The target in the next assay is ELF4 (Homo sapiens, UniProt Q99607 1-663). Put shortly: as §1
Another assay has as its target T3, ELK4 (Homo sapiens, UniProt P28324-2 1-405).
T3 sequence: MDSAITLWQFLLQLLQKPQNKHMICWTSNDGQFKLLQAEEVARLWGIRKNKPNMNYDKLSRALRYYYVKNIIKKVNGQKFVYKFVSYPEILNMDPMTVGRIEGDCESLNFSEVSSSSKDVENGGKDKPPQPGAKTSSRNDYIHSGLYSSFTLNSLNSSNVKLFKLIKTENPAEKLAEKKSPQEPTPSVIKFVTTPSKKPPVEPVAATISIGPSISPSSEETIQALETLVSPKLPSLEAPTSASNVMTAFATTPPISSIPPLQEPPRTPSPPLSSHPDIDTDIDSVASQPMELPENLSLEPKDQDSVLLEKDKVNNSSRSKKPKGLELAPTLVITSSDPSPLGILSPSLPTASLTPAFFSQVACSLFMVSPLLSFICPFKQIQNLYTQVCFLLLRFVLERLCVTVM
An outline of the steps:
as §1

Another assay addresses T4, ELK1 (Homo sapiens, UniProt P19419 1-428).
T4 sequence: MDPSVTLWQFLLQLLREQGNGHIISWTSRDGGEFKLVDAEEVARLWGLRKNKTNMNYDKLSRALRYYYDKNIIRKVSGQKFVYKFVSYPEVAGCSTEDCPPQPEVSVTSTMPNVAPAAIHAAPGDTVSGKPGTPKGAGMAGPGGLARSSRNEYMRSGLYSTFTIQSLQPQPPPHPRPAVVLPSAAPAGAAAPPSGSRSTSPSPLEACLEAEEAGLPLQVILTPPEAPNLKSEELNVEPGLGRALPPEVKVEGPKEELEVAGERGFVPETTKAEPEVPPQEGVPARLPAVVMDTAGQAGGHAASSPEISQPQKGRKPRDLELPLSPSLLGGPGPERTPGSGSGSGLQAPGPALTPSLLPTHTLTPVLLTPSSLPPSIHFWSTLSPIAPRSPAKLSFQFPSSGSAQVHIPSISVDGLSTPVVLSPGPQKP
Put shortly: as §1

A further assay concerns the target ELF1 (Homo sapiens, UniProt P32519 1-619). Put shortly:
as §1

Another assay concerns the target T5, EHF (Homo sapiens, UniProt Q9NZC4 1-300).
T5 sequence: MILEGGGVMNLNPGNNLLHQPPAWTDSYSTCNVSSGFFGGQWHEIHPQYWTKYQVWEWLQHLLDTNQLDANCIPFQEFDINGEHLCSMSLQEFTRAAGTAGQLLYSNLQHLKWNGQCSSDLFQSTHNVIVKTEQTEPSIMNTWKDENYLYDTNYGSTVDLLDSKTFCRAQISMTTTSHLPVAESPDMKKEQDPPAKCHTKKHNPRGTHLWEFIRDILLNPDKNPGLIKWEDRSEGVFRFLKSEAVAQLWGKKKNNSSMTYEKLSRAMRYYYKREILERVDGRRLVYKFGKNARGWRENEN
An outline of the steps: as §1

Another assay concerns the target T6, ETV2 (Homo sapiens, UniProt O00321 1-342).
T6 sequence: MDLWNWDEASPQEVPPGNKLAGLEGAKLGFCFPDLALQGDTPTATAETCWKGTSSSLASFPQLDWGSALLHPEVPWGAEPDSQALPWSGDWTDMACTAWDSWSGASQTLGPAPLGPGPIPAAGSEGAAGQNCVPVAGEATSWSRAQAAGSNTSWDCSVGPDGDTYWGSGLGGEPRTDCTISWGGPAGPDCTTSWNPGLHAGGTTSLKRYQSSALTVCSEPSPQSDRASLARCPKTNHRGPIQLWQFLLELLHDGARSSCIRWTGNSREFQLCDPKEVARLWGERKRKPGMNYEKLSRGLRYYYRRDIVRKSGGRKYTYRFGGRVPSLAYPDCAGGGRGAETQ
An outline of the steps:
as §1

The target of another assay is T7, ELF3 (Homo sapiens, UniProt P78545 1-371).
T7 sequence: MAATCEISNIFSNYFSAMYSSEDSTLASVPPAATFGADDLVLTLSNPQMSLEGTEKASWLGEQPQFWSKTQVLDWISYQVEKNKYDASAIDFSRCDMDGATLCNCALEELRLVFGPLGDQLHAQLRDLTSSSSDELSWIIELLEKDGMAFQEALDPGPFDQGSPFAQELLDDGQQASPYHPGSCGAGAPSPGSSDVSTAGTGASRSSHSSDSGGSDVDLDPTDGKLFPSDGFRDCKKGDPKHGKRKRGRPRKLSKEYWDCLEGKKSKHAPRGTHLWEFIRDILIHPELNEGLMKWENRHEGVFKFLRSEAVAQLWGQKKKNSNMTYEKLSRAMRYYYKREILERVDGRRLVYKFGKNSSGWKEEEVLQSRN
An outline of the steps:
as §1

The next assay deals with T8, SPDEF (Homo sapiens, UniProt O95238 1-335).
T8 sequence: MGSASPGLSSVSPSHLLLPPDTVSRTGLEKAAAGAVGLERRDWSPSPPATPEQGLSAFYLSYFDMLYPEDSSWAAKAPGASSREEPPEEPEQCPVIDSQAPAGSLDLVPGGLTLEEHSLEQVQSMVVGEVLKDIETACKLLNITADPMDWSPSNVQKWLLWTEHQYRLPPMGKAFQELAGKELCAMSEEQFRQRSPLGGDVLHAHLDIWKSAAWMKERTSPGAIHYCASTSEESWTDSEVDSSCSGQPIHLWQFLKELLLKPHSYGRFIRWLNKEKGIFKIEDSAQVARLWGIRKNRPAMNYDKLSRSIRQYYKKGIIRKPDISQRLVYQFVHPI
An outline of the steps:
as §1

Another assay deals with T9, ETV7 (Homo sapiens, UniProt Q9Y603 1-341).
T9 sequence: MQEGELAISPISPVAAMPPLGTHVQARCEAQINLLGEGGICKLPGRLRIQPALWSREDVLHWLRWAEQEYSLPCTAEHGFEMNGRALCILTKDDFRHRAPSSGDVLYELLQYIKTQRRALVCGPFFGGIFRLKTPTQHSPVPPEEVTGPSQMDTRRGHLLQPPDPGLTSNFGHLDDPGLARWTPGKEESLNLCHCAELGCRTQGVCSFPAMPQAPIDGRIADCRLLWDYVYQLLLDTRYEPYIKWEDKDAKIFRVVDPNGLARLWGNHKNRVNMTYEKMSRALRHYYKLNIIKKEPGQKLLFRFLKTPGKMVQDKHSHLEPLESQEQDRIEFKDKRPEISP
Put shortly:
as §1

ELF4, sequence (Q99607 whole entry): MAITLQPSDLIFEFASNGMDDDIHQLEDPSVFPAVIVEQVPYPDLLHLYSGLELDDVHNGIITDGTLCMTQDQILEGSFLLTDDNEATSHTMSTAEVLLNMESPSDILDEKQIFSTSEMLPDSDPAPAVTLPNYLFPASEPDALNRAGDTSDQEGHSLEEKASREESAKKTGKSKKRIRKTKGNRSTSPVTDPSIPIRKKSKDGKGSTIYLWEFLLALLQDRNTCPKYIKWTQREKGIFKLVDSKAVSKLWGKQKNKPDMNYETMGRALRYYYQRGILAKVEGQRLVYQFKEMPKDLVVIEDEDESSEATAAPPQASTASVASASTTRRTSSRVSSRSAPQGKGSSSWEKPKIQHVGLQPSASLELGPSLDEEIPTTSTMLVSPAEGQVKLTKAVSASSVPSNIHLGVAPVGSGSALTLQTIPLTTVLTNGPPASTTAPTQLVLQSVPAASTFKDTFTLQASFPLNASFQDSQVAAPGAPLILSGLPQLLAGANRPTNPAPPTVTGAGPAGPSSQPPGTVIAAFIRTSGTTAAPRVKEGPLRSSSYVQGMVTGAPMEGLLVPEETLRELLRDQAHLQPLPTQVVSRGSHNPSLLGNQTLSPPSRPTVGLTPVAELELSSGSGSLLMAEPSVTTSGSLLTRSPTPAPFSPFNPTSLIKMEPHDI
ELF1, sequence (P32519 whole entry): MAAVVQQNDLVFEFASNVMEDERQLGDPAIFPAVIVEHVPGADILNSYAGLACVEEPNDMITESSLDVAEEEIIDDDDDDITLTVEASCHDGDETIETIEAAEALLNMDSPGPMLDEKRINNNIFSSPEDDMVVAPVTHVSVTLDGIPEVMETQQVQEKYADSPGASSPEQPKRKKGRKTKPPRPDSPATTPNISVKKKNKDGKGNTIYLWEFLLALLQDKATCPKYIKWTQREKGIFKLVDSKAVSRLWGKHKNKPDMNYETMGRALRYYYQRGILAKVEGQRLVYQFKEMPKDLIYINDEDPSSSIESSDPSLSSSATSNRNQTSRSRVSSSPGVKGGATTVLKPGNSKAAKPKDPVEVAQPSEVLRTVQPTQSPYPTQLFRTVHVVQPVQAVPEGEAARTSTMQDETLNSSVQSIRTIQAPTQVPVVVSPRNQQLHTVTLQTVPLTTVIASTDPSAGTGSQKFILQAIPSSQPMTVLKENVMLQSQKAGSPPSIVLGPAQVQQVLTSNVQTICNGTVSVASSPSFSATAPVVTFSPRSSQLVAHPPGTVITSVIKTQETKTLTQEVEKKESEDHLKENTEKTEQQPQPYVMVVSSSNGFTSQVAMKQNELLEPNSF

Turning to CCACAG, the binding signal in the assay with FLI1 was 1.01 fold enrichment (6-mer frequency, TF over GST control); with FEV, 1.01 fold enrichment (6-mer frequency, TF over GST control); with ELF4 it was 1.03 fold enrichment (6-mer frequency, TF over GST control); with ELK4, 1.04 fold enrichment (6-mer frequency, TF over GST control).
Turning to GCCGTC, the binding signal in the assay with FLI1 is 1.04 fold enrichment (6-mer frequency, TF over GST control); with ELK1, 1.03 fold enrichment (6-mer frequency, TF over GST control); with ELF1 it was 1.02 fold enrichment (6-mer frequency, TF over GST control); with EHF it was 1.1 fold enrichment (6-mer frequency, TF over GST control); with ELK4, 1.1 fold enrichment (6-mer frequency, TF over GST control); with ETV2, 1.03 fold enrichment (6-mer frequency, TF over GST control). Moreover, the binding signal in the assay with ELF3 is 1.17 fold enrichment (6-mer frequency, TF over GST control); with SPDEF, 1.03 fold enrichment (6-mer frequency, TF over GST control); with ETV7, 1.03 fold enrichment (6-mer frequency, TF over GST control).
